Assay outcomes as filed in PubChem BioAssay.
This is a sample that favours compounds with a hit; in the whole collection about 19% have one here.
TDP1 cell CPT = qHTS for Inhibitors of human tyrosyl-DNA phosphodiesterase 1 (TDP1): qHTS in cells in presence of CPT | chicken DT40 Tdp1-/-;hTDP1 cells + 20 nM CPT, ATP luminescence, 48 h | Potency, µM (series often up to 46.2 µM), for inactives: top-dose activity change, negative = growth inhibition, most hits filed as inhibitors | 420,000 tested, 12% active | AID 686979, 2013; note: potency is the fitted concentration of half-maximal effect; nearly all actives have a fitted effect of over 55% in size
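Chicken DT40 Tdp1-/- cells complemented with human TDP1, 400 cells/well, exposed to compounds plus 20 nM camptothecin for at least 48 h at 37 C; viability read as ATP content by CellTiter-Glo luminescence.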
TDP1 block = qHTS Assay for Inhibitors of Tyrosyl-DNA Phosphodiesterase (TDP1) | Tyrosyl-DNA phosphodiesterase 1 (Homo sapiens), Q9NUW8 | recombinant TDP1, AlphaScreen DNA substrate cleavage | Potency, µM (series often up to 130 µM), for the others: at the highest dose activity change, negative = inhibition, most hits filed as inhibitors | 350,000 tested, 0.28% active; note: potency is the fitted concentration of half-maximal effect; nearly all actives have a fitted effect of over 40% in size
Target sequence (Q9NUW8 whole entry, looked up): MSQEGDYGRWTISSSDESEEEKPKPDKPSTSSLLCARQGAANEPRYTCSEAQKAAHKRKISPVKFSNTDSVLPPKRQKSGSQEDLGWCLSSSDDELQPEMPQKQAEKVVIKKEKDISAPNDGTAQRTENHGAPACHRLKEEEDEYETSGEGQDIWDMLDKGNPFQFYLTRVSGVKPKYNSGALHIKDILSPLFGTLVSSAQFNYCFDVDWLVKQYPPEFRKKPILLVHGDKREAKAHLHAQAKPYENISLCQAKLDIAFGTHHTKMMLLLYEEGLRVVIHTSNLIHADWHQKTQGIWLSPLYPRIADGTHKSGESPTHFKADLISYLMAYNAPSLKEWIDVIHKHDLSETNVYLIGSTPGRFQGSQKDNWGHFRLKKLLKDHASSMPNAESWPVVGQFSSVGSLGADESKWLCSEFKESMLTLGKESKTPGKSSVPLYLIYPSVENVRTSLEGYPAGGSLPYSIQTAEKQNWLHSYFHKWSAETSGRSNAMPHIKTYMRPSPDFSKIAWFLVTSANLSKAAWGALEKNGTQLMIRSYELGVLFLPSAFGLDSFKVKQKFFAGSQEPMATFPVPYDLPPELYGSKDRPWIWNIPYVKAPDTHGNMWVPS
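Here, a 5' biotin and 3' phosphotyrosine-FITC DNA oligonucleotide reports Tdp1 activity: intact substrate bridges AlphaScreen beads, while cleavage leaves a 3' phosphate and drops signal. All incubations at room temperature.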
Giardia killer = Small Molecules that selectively kill Giardia lamblia: qHTS | 340,000 tested, 0.15% active | Giardia lamblia trophozoite viability | AID 540267, 2011 | activity change, % at 7.66 µM, hits read low; in the data active = activity change below about -80%; inconclusive = between about -30% and that limit;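 note: parasites exposed to compound for two days anaerobically before the ATP read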
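Viability, read as ATP luminescence: trophozoites at 100 cells/well, compound added, 48 hrs anaerobic at 37 deg C, then 15-30 min room-temperature development before reading.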
DT40 TDP1 no CPT = qHTS for Inhibitors of human tyrosyl-DNA phosphodiesterase 1 (TDP1): qHTS in cells in absence of CPT | DT40 Tdp1-/- hTDP1 cells, no CPT, ATP luminescence, 48 h | Potency, µM (top dose mostly 46.2 µM), for the others: top-dose activity change, negative = growth inhibition, most hits filed as inhibitors | 420,000 tested, 15% active | AID 686978, 2013; note: potency is the fitted concentration of half-maximal effect; nearly all actives have a fitted effect of over 55% in size
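Chicken DT40 Tdp1-/- cells complemented with human TDP1, screened without camptothecin (DMSO vehicle only), 400 cells/well. Compounds pin-transferred, cells incubated at 37 °C for at least 48 hr. Growth read as ATP-dependent luminescence (CellTiter-Glo, 30 min at RT).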
ELG1 DNA repair = qHTS screen for small molecules that inhibit ELG1-dependent DNA repair in human embryonic kidney (HEK293T) cells expressing luciferase-tagged ELG1. HEK293T ELG1-luciferase reporter, luminescence, 16 h; DNA damage induced by 5-fluorouridine. Potency, µM (doses to about 46.1 µM), for inactives: top-dose activity change, negative = inhibition, hits mostly inhibitors. AID 504467, 2011. 330,000 tested, 2.3% active; note: potency is the fitted concentration of half-maximal effect; nearly all actives have a fitted effect of over 55% in size
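Luminescence from the luciferase reporter, measured 30 min after ONE-Glo reagent at room temperature, was the read-out. Beforehand, 2,000 cells per well were exposed for 16 hr at 37 °C to 5-fluorouridine together with compound or vehicle.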
IL1B secr inh = qHTS for Inhibitors of Inflammasome Signaling: IL-1-beta AlphaLISA Primary Screen; 360,000 tested, 4.7% active; activity change, % at 57.5 µM; THP-1 LPS/ATP IL-1B secretion, AlphaLISA, 16 h; stronger effect = lower value; AID 743279, 2014; in the data active = activity change below about -50%; inconclusive = mostly about -30% to -49%
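THP-1 cells pretreated 1 hr with compounds (up to 57.5 uM final), then stimulated with LPS (250 ng/mL final) plus ATP (1.25 mM final); secreted IL-1B measured by AlphaLISA after 16 hr, decreased signal indicating inhibition.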
Numbers without * were called inactive; ? = inconclusive; . = not tested or not shown. Unless noted, calls come from the whole dose curve; as a rule, active = well fitted curve in the direction sought with a large enough effect; inconclusive = small, poorly fitted or top-dose-only effect, or another doubt; inactive = no such curve, though single readings can be large; an effect the other way counts as inactive or inconclusive. % is set by controls: 0 for no effect and ±100 for the full control effect.

SMILES	TDP1 cell CPT	TDP1 block	Giardia killer	DT40 TDP1 no CPT	ELG1 DNA repair	IL1B secr inh
Cc1ccc(C)c(NC(=S)N/N=C/C(C)c2ccccc2)c1 (stereo not given)	?	0.0%	-9.4	?	-3.7%	20.4
CCC(C)NC(=O)c1c(C)oc2nc(C)nc(N3CCOCC3)c12 (stereo not given)	-3.6%	4.2%	.	0.7%	.	.
CCOc1ccc(NC(=O)CCc2c(C)nc3nc(-c4cc(OC)cc(OC)c4)nn3c2C)cc1	-16.7%	5.8%	.	?	.	.
COc1cccc(C(CNC(=O)C(c2ccccc2)c2ccccc2)N(C)C)c1 (stereo not given)	-28.0%	29.2%	7.0	?	21.1%	-23.6
Cc1nc(S/C(=C\c2ccc(OCc3ccccc3Cl)cc2)C(=O)O)n[nH]1	?	11.9%	9.9	?	?	12.9
Cc1ccc(-c2nnc(Nc3cccc(O)c3)c3ccccc23)cc1S(=O)(=O)N1CCN(C)CC1	?	.	.	18.4µM*	.	.
CCc1ccc2oc(C(=O)Nc3cccnc3)c(C)c2c1	16.4µM*	0.9%	-4.7	23.1µM*	?	-3.8
Cc1nc2ccn(Cc3cccnc3)c(=O)c2cc1C(=O)Nc1ccc(F)cc1F	-15.6%	4.5%	.	-1.6%	.	.
CCN(CC)S(=O)(=O)c1ccc(C(=O)Nc2nnc(NC(=S)Nc3ccccc3)s2)cc1	?	6.0%	-9.1	23.1µM*	?	5.1
CC(C)NC(=O)Nc1ccc2c(c1)C(=O)N([C@H](C)CO)C[C@H](C)[C@@H](CN(C)Cc1ccc(C(F)(F)F)cc1)OCCCC[C@H](C)O2	20.6µM*	.	.	?	.	?
Cn1nc(C(F)(F)F)cc1-c1ccc(S(N)(=O)=O)s1	13.0%	5.5%	-3.4	-11.6%	?	19.8
COc1c(O)cnn(-c2ccccc2)c1=O	3.4%	1.4%	-13.1	-3.2%	?	1.7
CC1=C(C(=O)Nc2ccccc2)C(c2ccccn2)n2nc(SCc3ccccc3)nc2N1 (stereo not given)	5.17µM*	2.9%	.	?	.	.
COC(=O)C1Cc2c([nH]c3ccccc23)C2(CCN(Cc3ccccc3)CC2)N1 (stereo not given)	?	.	18.9	20.6µM*	-12.9%	-86.3*
Cc1ccc(NC2=C(NCCO)C(=O)c3ccccc3C2=O)cc1	13µM*	8.3%	-4.5	?	-1.3%	-17.0
CCOc1ccc(C(C)=O)cc1COC(=O)c1cccnc1SC	5.0%	0.0%	4.1	1.2%	-22.6%	-5.9
CC(=O)Nc1ccc(-c2ccnc3c2CC(C)(C(=O)Nc2cccc(OC(F)(F)F)c2)O3)cc1 (stereo not given)	?	.	.	16.4µM*	.	-16.5
Cc1ccc(C)c(CNC(=O)c2ccc3c(c2)nc2n3CCCCC2)c1	?	8.1%	.	18.4µM*	.	.
Cc1ccc(Nc2nnc(SCC(=O)c3ccc(O)cc3O)s2)cc1	-29.1%	.	11.4	?	-18.9%	30.8
CCOc1ccc2[nH]c(=O)c(CN(C(=O)N3CCOCC3)C3CC3)cc2c1	.	-3.0%	.	.	11.8%	.
C=CCSc1nc(N)c(C(=O)Nc2ccccc2OC)cc1C(=O)Nc1ccccc1	8.2µM*	2.3%	4.5	8.2µM*	-11.5%	41.3
Cc1nn(-c2nc3ccccc3[nH]2)c(N)c1-c1ccc(Cl)cc1	?	9.5%	-3.9	16.4µM*	?	-27.4
